Measured values from PubChem BioAssay AID720518 (National Center for Advancing Translational Sciences (NCATS), 2013).
Records with an inconclusive call do not appear. Where a call stands in place of a potency, no number is given. The source made the active and inactive calls. Calls come from the whole dose curve.

Test: qHTS for Inhibitors of Cell Surface uPA Generation: Wild-type Protective Antigen (WT-PrAg) Counterscreen for Cherry-picked Compounds
Conditions: cells, WT protective antigen toxicity counterscreen; series mostly up to 115 µM

Q: With `C[C@@H](CSc1ccccc1)CN1CC[C@H](O)CCC1=O` as the compound, how does the Potency read?
A: The Potency was “inactive”.

Q: For `C=CCn1c(SCCN2C(=O)c3ccccc3C2=O)nc2scc(-c3ccc(F)cc3)c2c1=O`, which Potency is on record?
A: Its Potency is “inactive”.

Q: For `COC(=O)C(CCSC)NC(=O)Cn1ncc2c(=O)oc3ccccc3c21` (stereo not given), which Potency is on record?
A: The Potency was “inactive”.

Q: For `CN(C(=O)CCn1c(=S)oc2ccccc21)c1ccc(F)cc1`, which Potency is on record?
A: Its Potency is “inactive”.

Q: With `CCOc1ccc(-n2cnc3scc(-c4ccc(OC)c(OC)c4)c3c2=O)cc1` as the compound, how does the Potency read?
A: Its Potency is “inactive”.

Q: For `Cc1cc(=O)[nH]c2c(C)cc(S(=O)(=O)Nc3ccc(O)cc3)cc12`, which Potency is on record?
A: The Potency was “inactive”.

Q: For `CCn1nc(NS(=O)(=O)c2ccccc2)c2cc3cc(C)ccc3nc21`, which Potency is on record?
A: Its Potency is “inactive”.

Q: For `O=C(Nn1cnnc1)c1ccc(Cl)c(Cl)c1`, which Potency is on record?
A: Its Potency is “inactive”.

Q: For `CCOC(=O)c1cc(-c2ccccc2C)n(CC2CC(c3ccc(OC)cc3)=NO2)n1` (stereo not given), which Potency is on record?
A: The Potency was “inactive”.

Q: For `COc1ccc(C(C)=O)cc1CSC(=N)N`, which Potency is on record?
A: The Potency was “inactive”.

Q: With `Cc1cc(/C=N/NC(=O)c2ccccc2F)c(C)n1-c1ccccc1` as the compound, how does the Potency read?
A: The Potency was “inactive”.

Q: For `CCOC(=O)C1CCN(S(=O)(=O)c2c[nH]c(=O)[nH]c2=O)CC1`, which Potency is on record?
A: Its Potency is “inactive”.

Q: With `CCOC(=O)CN1C(=O)N[C@@H](c2ccccc2)C(C(C)=O)=C1C` as the compound, how does the Potency read?
A: Its Potency is “inactive”.

Q: With `COC(=O)/C(C#N)=C\c1c(OC)[nH]c2ccccc12` as the compound, how does the Potency read?
A: Its Potency is “inactive”.

Q: For `C=CCc1cc(S(=O)(=O)c2ccc(O)c(CC=C)c2)ccc1O`, which Potency is on record?
A: The Potency was “inactive”.

Q: For `CC(=O)Oc1ccc(OC(C)=O)c(SCCCCCCl)c1`, which Potency is on record?
A: Its Potency is “inactive”.

Q: With `Fc1ccc(CNc2ccccn2)cc1` as the compound, how does the Potency read?
A: Its Potency is “inactive”.

Q: For `COc1ccccc1NS(=O)(=O)c1cc(NC(=O)CCc2nc3ccccc3c(=O)[nH]2)ccc1C`, which Potency is on record?
A: Its Potency is “inactive”.

Q: Which Potency does the source give for `O=C(CSc1ccc(Cl)cc1)Nc1ccc(C2SCCS2)cc1` here?
A: Its Potency is “inactive”.

Q: For `COc1ccc(S(=O)(=O)N2CCOCC2)cc1NC(=O)CN1C(=O)NC2(CCCC2)C1=O`, which Potency is on record?
A: Its Potency is “inactive”.

Q: Which Potency does the source give for `O=C(N/N=C/c1cccs1)c1ccco1` here?
A: Its Potency is “inactive”.

Q: For `CCCNC(=O)C1CCC(CNS(=O)(=O)c2ccc3c(c2)CC(C)N3C(C)=O)CC1` (stereo not given), which Potency is on record?
A: The Potency was “inactive”.

Q: For `COc1ccc2nc(SC(C)C(=O)NC3(C#N)CCCCC3)[nH]c2c1` (stereo not given), which Potency is on record?
A: The Potency was “inactive”.

Q: Which Potency does the source give for `C[C@@H](NC(=O)c1nc[nH]c1C(=O)NCc1ccc(CNC(=O)OC(C)(C)C)cc1)c1ccccc1` here?
A: The Potency was “inactive”.

Q: With `COc1ccccc1C(=O)NCc1ccccc1` as the compound, how does the Potency read?
A: The Potency was “inactive”.

Q: For `CC(C)NC(=O)NC(=O)CN1C(=O)NC(Cc2c[nH]c3ccccc23)C1=O` (stereo not given), which Potency is on record?
A: The Potency was “inactive”.

Q: Which Potency does the source give for `O=C(COC(=O)c1ccc2ncsc2c1)NCc1cccc(Cl)c1` here?
A: The Potency was “inactive”.

Q: With `O=C(NCC1CCCO1)c1c(O)c2cccc3c2n(c1=O)CCC3` (stereo not given) as the compound, how does the Potency read?
A: The Potency was “inactive”.

Q: For `CCOc1ccc(CCNC(=O)Cc2ccc(NC3=NC4CS(=O)(=O)CC4S3)cc2)cc1OCC` (stereo not given), which Potency is on record?
A: The Potency was “inactive”.

Q: Which Potency does the source give for `CC1C2=C(CC(C)(C)CC2=O)NC2=C1C(=O)CC(C)(C)C2` here?
A: The Potency was “inactive”.

Q: Which Potency does the source give for `CN(c1ccccc1)S(=O)(=O)c1ccc(C(=O)Nc2nnc(C3CC3)o2)cc1` here?
A: The Potency was “inactive”.

Q: With `COc1ccc(C)cc1NC(=O)NNC(=O)C1CCC(C(C)(C)C)CC1` (stereo not given) as the compound, how does the Potency read?
A: Its Potency is “inactive”.

Q: With `CCN1CCN(C(c2ccccc2)c2nnnn2Cc2ccc3c(c2)OCO3)CC1` (stereo not given) as the compound, how does the Potency read?
A: Its Potency is “inactive”.

Q: With `Cc1ccc(/C=C/C(=O)O)cc1S(=O)(=O)N1CCc2ccccc21` as the compound, how does the Potency read?
A: The Potency was “inactive”.

Q: With `c1ccc(C2[C@H]3CN(Cc4cccnc4)[C@H](c4ccccc4)C34CC2(c2ccccc2)C4)cc1` (stereo not given in full) as the compound, how does the Potency read?
A: Its Potency is “inactive”.

Q: Which Potency does the source give for `Cc1c(C(=O)N2CCN(S(=O)(=O)c3cccs3)CC2)oc2ccc(F)cc12` here?
A: The Potency was “inactive”.

Q: Which Potency does the source give for `COc1ccc2cc(CCNC(=O)c3ccc4c(c3)OCO4)c(=O)[nH]c2c1` here?
A: The Potency was “inactive”.

Q: For `N#Cc1cccc(NC(=O)Cn2cnc(S(=O)(=O)N3CCOCC3)c2)c1`, which Potency is on record?
A: The Potency was “inactive”.

Q: With `CCN1CCCCC(=N/O)/C(=N/O)CCCC1` as the compound, how does the Potency read?
A: Its Potency is “inactive”.

Q: For `COC(=O)C1=C(c2cccc(OC)c2OC)C[C@@H]2CC[C@H]1N2C(=O)NC1CC1`, which Potency is on record?
A: Its Potency is “inactive”.
